Most compounds without a hit are left out; they make up all but 7.9% or so of the library.
KB-3-1 tox: qHTS assay for MDR1-selective chemotherapeutics: Primary screen using the parental adenocarcinoma cell KB-3-1 | KB-3-1 viability, CellTiter-Glo ATP luminescence, 72 h | Potency, µM (doses to about 46.1 µM), hits mostly cytotoxic | 400,000 compounds, 1.4% hits | AID 1347075, 2019; note: nearly all actives have a fitted effect of over 60% in size
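72 h, 37 °C compound treatment of KB-3-1 parental cells; CellTiter-Glo added, 10 min, luminescence read. Data corrected against DMSO-only plates and normalized before curve fitting.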
HT1080 IDH1KD tx: qHTS for induction of synthetic lethality in tumor cells producing 2HG: qHTS for the HT-1080-IDH1KD cell line. 360,000 compounds, 2% hits. Potency, µM (highest dose often 46.1 µM), most hits filed as cytotoxic. HT-1080 IDH1 knockdown viability, ATP luminescence, 48 h. AID 686971, 2013
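IDH1KD HT-1080 cells, 750/well, RPMI + 5% FBS; compound pinned after 2 h settling; 48 h, 37 °C; CellTiter-Glo luminescence; % activity normalised to DMSO and no-cell wells; curves fitted, classed by r2 and efficacy.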
HT1080-NT tox: qHTS for induction of synthetic lethality in tumor cells producing 2HG: qHTS for the HT-1080-NT fibrosarcoma cell line; HT-1080-NT fibrosarcoma viability, CellTiter-Glo ATP luminescence, 48 h; Potency, µM (highest dose often 46.1 µM), hits mostly cytotoxic; 360,000 compounds, 1.6% hits;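 note: NT is the 2HG producing partner of a matched IDH1 knockdown line; nearly all actives have a fitted effect of over 55% in size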
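Toxicity toward the 2HG-producing NT line was scored as %Activity, normalised to DMSO and no-cell wells, from CellTiter-Glo luminescence after 48 hours' treatment.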
SW480 rerep: A quantitative high throughput screen for small molecules that induce DNA re-replication in SW480 colon adenocarcinoma cells | SW480 DNA re-replication, Hoechst DNA content imaging, 48 h | Potency, µM (doses to about 46.1 µM), most hits filed as activators | 340,000 compounds, 1.8% hits | AID 624297, 2012; note: nearly all actives have a fitted effect of over 55% in size
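Compounds, transferred as 23 nL by pin tool, were incubated with cells for 48 hr; DNA content per nucleus was then quantified by Hoechst staining and fluorescence plate imaging.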
MCF10A rereplic: A quantitative high throughput screen for small molecules that induce DNA re-replication in MCF 10a normal breast cells; MCF 10A DNA re-replication, Hoechst nuclear intensity, 48 h; Potency, µM (top dose mostly 46.1 µM), usual class: activators; 350,000 compounds, 2.9% hits; note: nearly all actives have a fitted effect of over 50% in size
KB-V1 cytotox: qHTS assay for MDR1-selective chemotherapeutics: Primary screen using the drug-selected MDR subline cells KB-V1 | KB-V1 MDR cells viability, CellTiter-Glo, 72 h | Potency, µM (highest dose often 46.1 µM), hits mostly cytotoxic | 400,000 compounds, 3.4% hits; note: nearly all actives have a fitted effect of over 60% in size
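Readout: CellTiter-Glo luminescence, 10 min after addition. Cells: KB-V1 MDR subline, 72 h at 37 degrees C with compound. Analysis: corrected, normalized data fitted to concentration-effect curves.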
Large screens that a line does not name were inactive; ! = repeats disagree. Calls come from the whole dose curve; as a rule, active = well fitted curve in the direction sought with a large enough effect; inconclusive = small, poorly fitted or top-dose-only effect, or another doubt; inactive = no such curve, though single readings can be large; an effect the other way counts as inactive or inconclusive.

COc1ccc(C(c2nnnn2C2CCCC2)N2CCc3ccccc3C2)cc1OC (stereo unspecified)	KB-V1 cytotox inconclusive
COc1ccc(OC)c(/C=C/C(=O)OCC(=O)N2CCCC2)c1	none
COc1cccc(-n2cc(C(=O)Oc3ccc(F)cc3)c3ccccc3c2=O)c1	none (no result: HT1080 IDH1KD tx, HT1080-NT tox, SW480 rerep, MCF10A rereplic)
CC(=O)c1cc2c(cc1NS(=O)(=O)c1ccccc1Br)OCO2	KB-V1 cytotox inconclusive
CSc1nc(NCc2ccccc2)c2c3c(sc2n1)CN(C)CC3	HT1080 IDH1KD tx inconclusive, HT1080-NT tox inconclusive, MCF10A rereplic 23µM, KB-V1 cytotox inconclusive
Cc1cc(OCC(O)CN2CCCC2)cc(C)c1Cl (stereo unspecified)	none
O=C1CCC(C(=O)OCC(=O)N2N=C3/C(=C/c4ccccc4)CCCC3C2c2ccccc2)N1 (stereo unspecified)	KB-3-1 tox 20.6µM, KB-V1 cytotox inconclusive
N=C1CCC(=N)c2c1c(O)c1ccccc1c2O	HT1080 IDH1KD tx inconclusive, HT1080-NT tox 23µM, SW480 rerep inconclusive
Nc1cc2c(cc1Br)-c1c(C(=O)O)cccc1C2O (stereo unspecified)	none
COc1cccc(NC(=O)C2CCN(Cc3cnn(-c4ccccc4)c3-n3cccc3)CC2)c1	KB-3-1 tox inconclusive, SW480 rerep inconclusive, MCF10A rereplic inconclusive, KB-V1 cytotox inconclusive
COCCNc1c2c(nc3c(-c4ccccc4)c(C)nn13)CCCC2	HT1080 IDH1KD tx inconclusive, HT1080-NT tox inconclusive, KB-V1 cytotox inconclusive
CCN(C(=O)COC(=O)CNC(=O)c1ccc2ccccc2c1)C1CCS(=O)(=O)C1 (stereo unspecified)	MCF10A rereplic 5.8µM
COc1cccc(C(=S)N2CCCC2)c1OC	none
CC(C)(C)c1cc(CCC(=O)NNC(=S)NC(=O)c2ccccc2)cc(C(C)(C)C)c1O	KB-3-1 tox inconclusive, HT1080 IDH1KD tx inconclusive, HT1080-NT tox 15µM, SW480 rerep inconclusive, MCF10A rereplic inconclusive, KB-V1 cytotox inconclusive
COc1ccc(CN2C(=O)C(C)Nc3ncnc(N4CCc5ccccc5C4)c32)cc1 (stereo unspecified)	KB-3-1 tox 2.3µM, HT1080 IDH1KD tx 2.3µM, HT1080-NT tox 2.1µM, KB-V1 cytotox inconclusive (no result: SW480 rerep, MCF10A rereplic)
C[C@@H](C(=O)NCc1ccccn1)[C@H]1C[C@]1(C)[C@H](NC(=O)OCc1ccccc1)c1ccccc1	MCF10A rereplic 20.6µM, KB-V1 cytotox inconclusive
CCc1ccc2[nH]c(=O)c(C3C(C#N)=C(N)Oc4c3ccc3cccnc43)cc2c1 (stereo unspecified)	KB-3-1 tox inconclusive, HT1080 IDH1KD tx inconclusive, HT1080-NT tox inconclusive, SW480 rerep inconclusive, MCF10A rereplic inconclusive, KB-V1 cytotox 2.31µM
COCCn1c(=S)[nH]c2cc(C(=O)N3CCN(c4ccccc4OC)CC3)ccc2c1=O	KB-V1 cytotox 14.6µM
O=[N+]([O-])c1ccc(N/N=C/c2cccc(O)c2O)cc1	KB-3-1 tox inconclusive, HT1080 IDH1KD tx inconclusive, HT1080-NT tox inconclusive, SW480 rerep inconclusive, MCF10A rereplic 23.1µM
CCOc1ccc(CCNC(=O)COC(=O)CSc2ccc(C)cc2)cc1OCC	none
COC(=O)c1c(-c2ccccc2)csc1NC(=O)c1c(-c2ccccc2)noc1C	HT1080 IDH1KD tx inconclusive, SW480 rerep inconclusive, MCF10A rereplic inconclusive, KB-V1 cytotox 5.8µM
Cc1ccc(-c2nnc(-c3ccccc3)c(N3CCOCC3)n2)cc1	KB-3-1 tox inconclusive, SW480 rerep inconclusive, MCF10A rereplic inconclusive, KB-V1 cytotox 5.8µM
CCN(CC)CCNC(=O)c1cc2c(=O)[nH]c3ccc(C)cc3c2s1	KB-V1 cytotox inconclusive (no result: HT1080 IDH1KD tx, HT1080-NT tox, SW480 rerep, MCF10A rereplic)
CC1(C)C(O)=C(c2nc3ccccc3[nH]2)C(=N)N1c1ccccc1	KB-3-1 tox inconclusive, HT1080 IDH1KD tx inconclusive, HT1080-NT tox inconclusive, SW480 rerep 9.2µM, MCF10A rereplic inconclusive, KB-V1 cytotox inconclusive
Cc1ccc(S(=O)(=O)Nc2nc(-c3ccccc3)cs2)cc1	none
CC(O)(c1ccc(F)c(F)c1)c1nc(-c2ccc(Cl)cc2)cs1 (stereo unspecified)	HT1080 IDH1KD tx 23µM, HT1080-NT tox inconclusive (no result: SW480 rerep, MCF10A rereplic)
CN(C)CCNC(=O)c1sc2nc(-c3ccccc3)cc(C(F)(F)F)c2c1N	KB-3-1 tox inconclusive, HT1080 IDH1KD tx 18µM, HT1080-NT tox 23µM, SW480 rerep inconclusive, MCF10A rereplic inconclusive, KB-V1 cytotox inconclusive
Cc1nc(NC(=O)/C=C/c2ccccc2)n[nH]1	KB-3-1 tox inconclusive, HT1080 IDH1KD tx 18µM, HT1080-NT tox 9.2µM, SW480 rerep inconclusive, MCF10A rereplic inconclusive, KB-V1 cytotox inconclusive
CC(C(=O)N1CCCCC1)N1CCN(S(=O)(=O)c2ccc(Cl)cc2)CC1 (stereo unspecified)	MCF10A rereplic inconclusive
O=C(N/N=C\c1c(O)ccc2ccccc12)c1ccc(Cn2cccn2)o1	KB-3-1 tox 16µM, HT1080 IDH1KD tx inconclusive, HT1080-NT tox inconclusive, SW480 rerep inconclusive, MCF10A rereplic 10µM, KB-V1 cytotox inconclusive
COc1ccc(C)cc1S(=O)(=O)Nc1cccc(-c2ccc(N3CCCC3)nn2)c1	none (no result: HT1080 IDH1KD tx, HT1080-NT tox, SW480 rerep, MCF10A rereplic)
C[C@@H]1CN([C@H](C)CO)C(=O)CCCn2cc(nn2)CO[C@H]1CN(C)S(=O)(=O)c1ccc(Oc2ccccc2)cc1	none (no result: SW480 rerep, MCF10A rereplic)
Cc1c2n(c3ccccc13)CC/C2=N\O	KB-3-1 tox inconclusive, KB-V1 cytotox 5.17µM
CC(C)n1c(O)c(/C=C2\C=NN=C2c2ccccc2)sc1=S	HT1080 IDH1KD tx 20.6µM, HT1080-NT tox 20.6µM, MCF10A rereplic inconclusive, KB-V1 cytotox inconclusive
COc1ccc(-c2cn(Cc3ccc4ccccc4c3)nn2)cc1	none
CNc1cc([N+](=O)[O-])ccc1OCc1ccccc1	none
CCN(CC)c1ccccc1/C=C/[n+]1ccc(CCCCI)c2ccccc21	KB-3-1 tox 3.7µM, KB-V1 cytotox inconclusive (no result: HT1080 IDH1KD tx, HT1080-NT tox, SW480 rerep, MCF10A rereplic)
Cc1ccc(NC2CCCN(C(=O)c3cccc(-c4ncc[nH]4)c3)C2)cc1C (stereo unspecified)	none
CCc1ccc(C(=O)COC(=O)c2cc([N+](=O)[O-])ccc2N2CCOCC2)cc1	KB-3-1 tox inconclusive, HT1080 IDH1KD tx 8.2µM, HT1080-NT tox 9.2µM, SW480 rerep 10.3µM, MCF10A rereplic 4.61µM, KB-V1 cytotox 6.51µM
COc1ccc(S(=O)(=O)c2cc(NS(=O)(=O)c3ccc(Cl)cc3)c(C)c(C)c2O)cc1	none (no result: HT1080 IDH1KD tx, HT1080-NT tox, SW480 rerep, MCF10A rereplic)
COc1cc(C(=O)Nc2ccccc2OCc2cc(=O)n3cc(C)sc3n2)cc(OC)c1OC	KB-V1 cytotox inconclusive (no result: HT1080 IDH1KD tx, HT1080-NT tox, SW480 rerep, MCF10A rereplic)
O=C(Nc1nc2ccc(S(=O)(=O)N3CCCCC3)cc2s1)C1CCCO1 (stereo unspecified)	KB-3-1 tox inconclusive, SW480 rerep inconclusive
COc1ccc(C(=O)NCc2ccc3[nH]c(C)cc3c2)cc1OC	MCF10A rereplic 4.6µM
O=c1oc(C2(O)CCCCC2)cc2ccc(/C=C/c3ccc(F)cc3)cc12	none
COC(=O)c1cc(Cc2ccc(N)c(C(=O)OC)c2)ccc1N	KB-3-1 tox inconclusive, KB-V1 cytotox 21µM
Cc1ccc(CCN2CC(C(=O)NCCN(C)C)CC2=O)cc1 (stereo unspecified)	none
Cc1nn2c(-c3cccc(NC(=O)CSc4nc5ccccc5o4)c3)nnc2c2ccccc12	MCF10A rereplic 10µM, KB-V1 cytotox inconclusive
